Screening data as filed in PubChem BioAssay.
Integrin act MD – activators of alpha7 integrin expression for muscular dystrophy | alpha7betagal myoblasts, beta-gal FDG fluorescence, 48 h | Potency, µM (highest dose often 38.3 µM), without a hit: at the top dose activation, actives largely listed as activators | 350,000 tested, 0.064% active | AID 624291;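 further: potency means the concentration at half of the fitted maximal effect; 100% = response of the positive control SU9516; nearly all actives have a fitted effect of over 60% in size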
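alpha7betagal+/- myoblasts (passage 13, 250/well) treated 48 h at 37C with compounds at 1:260 dilution of DMSO stock. Lysed, then beta-galactosidase activity read as FDG fluorescence (ex 480/em 540) after 30 min, with pre-read for autofluorescence.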
uPA surface inh – cell surface uPA generation inhibition | cell surface uPA generation assay, qHTS | Potency, µM (doses to about 38.3 µM), for inactives: at the highest dose activity change, negative = inhibition, hits mostly inhibitors | 330,000 tested, 0.31% active | AID 540303; active means well fitted inhibition curve with a large enough effect; inconclusive means small, poorly fitted or top-dose-only effect; inactive means no such curve, though single readings can be large or run the other way; tested in mouse RAW 264.7 cells; further: potency means the concentration at half of the fitted maximal effect; on the % scale 0 is the no-effect control and ±100 the full control effect; nearly all actives have a fitted effect of over 55% in size
12-LOX inh – inhibitors of human 12S-lipoxygenase ALOX12; P18054; purified 12hLO, xylenol orange hydroperoxide absorbance; Potency, µM (highest dose often 108 µM), for inactives: top-dose activity change, negative = inhibition, most hits filed as inhibitors; 580,000 tested, 1.1% active; further: potency means the concentration at half of the fitted maximal effect; on the % scale 0 is the no-effect control and ±100 the full control effect
Target sequence (P18054 whole entry, looked up): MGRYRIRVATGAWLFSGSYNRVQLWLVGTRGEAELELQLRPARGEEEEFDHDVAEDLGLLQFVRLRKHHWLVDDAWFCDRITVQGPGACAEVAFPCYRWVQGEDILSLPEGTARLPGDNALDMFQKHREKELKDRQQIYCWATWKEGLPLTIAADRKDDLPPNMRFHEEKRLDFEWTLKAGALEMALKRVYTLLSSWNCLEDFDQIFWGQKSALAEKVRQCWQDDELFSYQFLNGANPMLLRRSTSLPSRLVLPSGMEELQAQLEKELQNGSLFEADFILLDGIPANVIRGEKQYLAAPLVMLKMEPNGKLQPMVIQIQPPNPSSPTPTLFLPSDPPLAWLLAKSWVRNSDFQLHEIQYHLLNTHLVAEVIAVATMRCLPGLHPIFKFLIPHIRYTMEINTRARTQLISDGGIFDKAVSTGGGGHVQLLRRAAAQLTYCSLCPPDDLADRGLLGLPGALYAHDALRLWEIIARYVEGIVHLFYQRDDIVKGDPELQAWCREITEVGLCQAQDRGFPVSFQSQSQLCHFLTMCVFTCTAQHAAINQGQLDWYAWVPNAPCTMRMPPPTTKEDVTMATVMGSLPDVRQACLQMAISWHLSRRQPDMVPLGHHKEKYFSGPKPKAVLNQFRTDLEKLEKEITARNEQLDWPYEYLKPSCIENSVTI
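Purified human 12hLO (150 nM final) in 25 mM Hepes, 0.01% Triton X-100, pH 7.0 was preincubated 15 min at room temperature with compound. Then 40 uM arachidonic acid was added, 30 min. Hydroperoxide was read by Fe-XO absorbance ratio 573/405 nm.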
IL-2 act – IL-2 activation; IL-2 activation reporter assay, cell-based qHTS; stimulated with anti-CD3/CD4/CD28 beads; in transgenic mouse T cells; activation, % (series mostly up to about 46 µM); 360,000 tested, 0.065% active; AID 652025; in the data active means activation above about 50%; inconclusive means mostly about 30% to 49%; further: 0% is about no effect
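Using fluorescent plate cytometry, EGFP and DsRed are detected in transgenic mouse T cells stimulated 18 h at 37 degrees C with antibody-coated beads after 60 min compound pretreatment.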
Nrf2 activator – Nrf2 pathway activation; 410,000 tested, 0.31% active; AREc32 ARE-luciferase reporter (MCF7-derived line), luminescence, 24 h; Potency, µM (highest dose often 46.1 µM), for inactives: at the top dose activation, actives largely listed as activators; AID 624171; further: potency means the concentration at half of the fitted maximal effect; % of control where 0% means no effect; nearly all actives have a fitted effect of over 65% in size
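Luciferase luminescence (Steady-Glo, 30 min at room temperature) served as the read-out of ARE activation in AREc32 cells treated with compounds for 24 hr at 37 deg C.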
Active calls of the source: *; ! = not active in a repeat; [ ] = dose if it differs, or a comment. A selection: hits, their analogues and other compounds. The true share with any hit is near 1.5%. Unless noted, the call rests on the fitted dose curve; in most records, active means well fitted curve in the direction sought with a large enough effect; inconclusive means small, poorly fitted or top-dose-only effect, or another doubt; inactive means no such curve, though single readings can be large; an effect the other way counts as inactive or inconclusive.

O=C(N/N=C/c1cccc2ccccc12)c1cccnc1 was read as Integrin act MD -6%, uPA surface inh 0%, 12-LOX inh 11µM*, IL-2 act 2 and Nrf2 activator 0%.
`CCC(c1nc2ccccc2[nH]1)n1c(=O)c(-c2ccco2)nc2ccccc21` (configuration not stated) gave 12-LOX inh 25µM* and IL-2 act 0.
Screening CCOC(=O)c1[nH]c(=S)n(Cc2ccccc2)c1C(=O)OCC returned Integrin act MD 18%, uPA surface inh 2%, 12-LOX inh inconclusive, IL-2 act 0 and Nrf2 activator 0%.
For O=[N+]([O-])c1cc([N+](=O)[O-])c2nonc2c1Nc1ccc(O)cc1 the results were Integrin act MD -62%, uPA surface inh 11µM*, 12-LOX inh -16%, IL-2 act 0 and Nrf2 activator 16%.
Screening COc1ccc2c(=O)c(-c3ccccc3)coc2c1C returned 12-LOX inh 32µM*.
N#Cc1c(-c2cccs2)nc(SCC(=O)c2cccs2)[nH]c1=O was read as Integrin act MD 17%, uPA surface inh 0%, 12-LOX inh 10µM*, IL-2 act 3 and Nrf2 activator 12%.
For O=c1c(-c2ccco2)nc2ccccc2n1C(c1ccccn1)c1nc2ccccc2[nH]1 (configuration not stated) the results were 12-LOX inh inconclusive and IL-2 act -1.
CN(C)c1ccc(N=Nc2ccc(S(N)(=O)=O)cc2)cc1 was read as Integrin act MD -17%, uPA surface inh -4%, 12-LOX inh -26%, IL-2 act 0 and Nrf2 activator 3%.
Cc1nnnn1/C(=C\c1ccccc1)C(=O)OCC(=O)Nc1ccc(Cl)cc1F was read as Integrin act MD -12%, uPA surface inh inconclusive, 12-LOX inh inconclusive, IL-2 act -7 and Nrf2 activator 23%.
O=C(Nc1ccccc1F)c1ccc([N+](=O)[O-])s1 was read as Integrin act MD 13µM*, 12-LOX inh -7%, IL-2 act -4 and Nrf2 activator 3%.
Screening Cc1ccc(S(=O)(=O)N2CCCCC2CCNC(=O)C(=O)NCc2ccccc2)cc1 (configuration not stated) returned Integrin act MD 0%, uPA surface inh 8.9µM*, 12-LOX inh -8%, IL-2 act -4 and Nrf2 activator 0%.
Screening Oc1ccc(/C=N/n2c(-c3ccccc3)n[nH]c2=S)cc1Br returned Integrin act MD 22%, uPA surface inh -12%, 12-LOX inh 32µM*, IL-2 act 1 and Nrf2 activator 3%.
Screening COc1ccc(C(NC(=O)/C=C\c2ccco2)c2ccc(OC)c(OC)c2)cc1 (configuration not stated) returned Integrin act MD -27%, 12-LOX inh 32µM*, IL-2 act -3 and Nrf2 activator 8%.
CCc1ccc(C2N3CC4(CC)CN2CC(CC)(C3)C4=O)cc1 (configuration not stated) was read as 12-LOX inh -1%.
`COC(=O)CN1CCCC1c1cccs1` (configuration not stated) gave 12-LOX inh -20%.
Screening C=CCNCc1ccc(-c2ccc(C(=O)OC)cc2)o1 returned 12-LOX inh 1%.
COc1ccc2nc(NC(=O)c3ccccc3C(=O)O)sc2c1 was read as Integrin act MD 2%, uPA surface inh -15%, 12-LOX inh -9%, IL-2 act -3 and Nrf2 activator 4%.
`CC(C)(C)NC(=O)C(c1cc2ccccc2o1)n1c(=O)c(-c2ccco2)nc2ccccc21` (configuration not stated) gave 12-LOX inh inconclusive and IL-2 act 0.
For CC1(C)COC(c2cc([N+](=O)[O-])ccc2Cl)=N1 the results were Integrin act MD -33%, uPA surface inh -2%, 12-LOX inh 0%, IL-2 act 0 and Nrf2 activator -1%.
Screening c1ccc(-n2ncc3c2ncn2nc(-c4ccco4)nc32)cc1 returned Integrin act MD 5%, uPA surface inh -14%, 12-LOX inh 4%, IL-2 act 2 and Nrf2 activator 10µM*.
Screening O=C(c1ccccc1-c1ncc(-c2ccccc2)o1)N1CCN(C(=O)C2CC2)CC1 returned 12-LOX inh 4%.
Screening COC(=O)C1=C(C)N(Cc2ccccc2)C(=S)NC1c1cccc(OC)c1 (configuration not stated) returned 12-LOX inh 32µM*.
`CNC(=O)CCn1ncc2cc(OCc3ccccc3-c3ccccc3COC)ccc21` gave 12-LOX inh 1%[176 µM].
`COc1ccc2c(C=Nc3c(C)n(C)n(-c4ccccc4)c3=O)c(O)n(Cc3ccco3)c(=O)c2c1` gave Integrin act MD -16%, uPA surface inh 6%, 12-LOX inh 257%, IL-2 act 65*! and Nrf2 activator 0%.
For O=c1cc(CN2CCN(c3ccccc3)CC2)c2cc(Cl)c(O)cc2o1 the results were 12-LOX inh -17%.
Screening CCCCC1=CC2=CC(=O)C(C)(OC(=O)CC)C(=O)C2=CN1CCc1ccc(Br)cc1 (configuration not stated) returned Integrin act MD inconclusive, uPA surface inh -3%, 12-LOX inh 40µM*, IL-2 act 0 and Nrf2 activator 1%.
O=S(=O)(NCc1ccccc1)c1ccc(Cl)cc1 was read as Integrin act MD 6%, uPA surface inh 1%, 12-LOX inh 4%, IL-2 act -1 and Nrf2 activator 0%.
`O=C(NCCn1nc(-c2ccccc2)ccc1=O)C1NCCc2[nH]cnc21` (configuration not stated) gave 12-LOX inh 109%.
Screening CCCCN(Cc1cc2cc(C)ccc2[nH]c1=O)S(=O)(=O)c1ccc(Cl)cc1 returned 12-LOX inh -23%.
`COC(=O)N1CCc2c(sc(NC(=O)C3COc4ccccc4O3)c2C(N)=O)C1` (configuration not stated) gave Integrin act MD 31%, uPA surface inh -3%, 12-LOX inh 18µM*, IL-2 act 0 and Nrf2 activator 9%.
Screening COCCn1c(=N)c(S(=O)(=O)c2ccc(F)cc2)cc2c(=O)n3ccccc3nc21 returned Integrin act MD 13%, uPA surface inh -4%, 12-LOX inh -6%, IL-2 act 1 and Nrf2 activator 0%.
For O=Cc1cc2cc(Br)ccc2[nH]1 the results were 12-LOX inh 11%.
For Fc1ccc(NC(=S)NCCC(c2ccccc2)c2ccccc2)cc1Cl the results were 12-LOX inh 25µM*.
For COC(=O)/C=C/C(=O)N1CCN(c2ccccc2C)CC1 the results were Integrin act MD -5%, uPA surface inh 11µM*, 12-LOX inh -1%, IL-2 act -1 and Nrf2 activator inconclusive.
`O=c1cc(CN2CCCCC2c2ccccn2)[nH]c2ccc(F)cc12` (configuration not stated) gave 12-LOX inh 7.9µM*.
Screening Cc1nc2ccccc2n(CC(=O)NCCN2CCN(c3cccc(Cl)c3)CC2)c1=O returned 12-LOX inh 23%.
Screening CC(C)c1ccc(C2CC(c3ccc(Br)cc3)=NN2C(N)=S)cc1 (configuration not stated) returned Integrin act MD -49%, uPA surface inh 2%, 12-LOX inh 45µM*, IL-2 act 0 and Nrf2 activator 6%.
Screening O=S(=O)(c1ccc2nc(Nc3ccc(F)cc3)ccc2c1)N1CCCC1 returned 12-LOX inh -6% and Nrf2 activator 3%.
